Hit rate of the full screen: of about 220,000 compounds, about 970 (0.44%) were called active. This is one part of a sample in which actives are shown more often than they occur. Unmarked numbers belong to inactive results. No stated cut-off is given here; in the data, active means activation above about 27%; inactive means the rest.
The compounds below were run against Neuropeptide Y receptor type 2 (Homo sapiens) (UniProt P49146) (assay: NPY-Y2 potentiators or agonists, primary screen, cell-based (AID 1359;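 further: cells stimulated with NPY near EC25 plus isoproterenol at EC100; 0% = vehicle plus submaximal agonist and 100% = vehicle plus saturating agonist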)). Details: cells expressing NPY-Y2, potentiator/agonist read-out; at 3.6 µM; active compounds read high.
Chain of Neuropeptide Y receptor type 2 (Homo sapiens) (P49146 whole entry, looked up): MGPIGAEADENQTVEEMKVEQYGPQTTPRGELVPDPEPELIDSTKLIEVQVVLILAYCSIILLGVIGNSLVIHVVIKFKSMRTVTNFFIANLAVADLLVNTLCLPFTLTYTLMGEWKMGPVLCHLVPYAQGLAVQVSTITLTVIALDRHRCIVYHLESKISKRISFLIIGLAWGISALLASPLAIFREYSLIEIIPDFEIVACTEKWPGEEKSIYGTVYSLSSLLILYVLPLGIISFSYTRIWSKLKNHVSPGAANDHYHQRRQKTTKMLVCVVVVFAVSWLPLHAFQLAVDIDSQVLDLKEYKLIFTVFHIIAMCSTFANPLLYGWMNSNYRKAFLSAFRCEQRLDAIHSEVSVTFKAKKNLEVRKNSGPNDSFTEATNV
In the case of `CCCCOc1ccc(-c2ncc(C(=O)OCC)c(N)n2)cc1`, the activation is reported as -4.83%.
For `O=c1cc(N2CCN(Cc3ccccc3)CC2)c(-c2ccccc2)n[nH]1`, the activation was 12.9%.
`C=Cn1c(C(=O)O)ccc1-c1ccc(OC)cc1` gave an activation of -9.57%.
In the case of `CC(=O)Nc1ccccc1OC(C)C(=O)N1CCC(C)CC1` (stereo not drawn), the activation is reported as -7.73%.
For `O=C(Nc1ccc(Cl)cn1)c1ccc2c(c1)OCCO2`, the activation was -8.32%.
In the case of `Cc1cc(C)c(NC(=O)C[N+](C)(C)CC(O)COc2cccc3ccccc23)c(C)c1` (stereo not drawn), the activation is reported as 71.5% (active).
`CCN(C(=O)COC(=O)c1cc(S(=O)(=O)N2CCc3ccccc32)ccc1OC)C1CCS(=O)(=O)C1` (stereo not drawn) was tested, and the activation was -3.32%.
Work on `OC(COCc1ccco1)CN1CCN(c2ccccc2)CC1` (stereo not drawn) yielded an activation of -8.6%.
`CCCCCCCC1(C)NC(=O)N(CC(=O)Nc2cc(C)on2)C1=O` (stereo not drawn) showed an activation of 8.45%.
`CCOc1ccc(S(=O)(=O)N(CC(=O)NCC(F)(F)F)Cc2ccco2)cc1` showed an activation of -4.11%.
With `c1cnc(NC2C3CC4CC(C3)CC2C4)nc1` (stereo not drawn) the activation was 2.83%.
In the case of `C=CCn1c(SCc2cccc(F)c2)nc2cc(C(=O)N3CCC(C(N)=O)CC3)ccc2c1=O`, the activation is reported as 8.55%.
For `O=C(COC(=O)c1n[nH]c2ccccc12)NCc1ccccc1`, the activation was -3.06%.
`CC(CO)NCC12CC3CC(CC(C3)C1)C2` (stereo not drawn) gave an activation of 2.65%.
Compound `CCOC(=O)C1=C(N)N2C(=O)C(C)SC2=C(C(=O)OCC)C1c1cc(OC)c(OC)c(OC)c1` (stereo not drawn) has an activation of -1.02%.
In the case of `Cc1cccc(OCC(O)CN2CCN(CCN3C(=O)c4cccc5cccc(c45)C3=O)CC2)c1C` (stereo not drawn), the activation is reported as 30.4%.
`O=C1CCCC(O)=C1N=Nc1ccc(S(=O)(=O)N2CCOCC2)cc1` was tested, and the activation was 4.38%.
Compound `COc1ccccc1NC(=S)N1CCC(NC(=O)C23CC4CC(CC(C4)C2)C3)CC1` has an activation of 1.71%.
Compound `CCN(CC)CC(=O)c1c[nH]c2ccc(OC)cc12` has an activation of 0.4%.
`O=C(c1c(Cl)cccc1Cl)N1CCN(c2cccc3[nH]ccc23)CC1` gave an activation of 6.12%.
Compound `COc1ccc(C(=O)NC2(C(F)(F)F)NC(=O)N(CCCc3ccccc3)C2=O)c(OC)c1OC` (stereo not drawn) has an activation of -6.73%.
`O=S(=O)([N-]c1nc2ccccc2nc1-[n+]1ccc(Cc2ccccc2)cc1)c1ccc(Br)s1` gave an activation of -4%.
For `COc1ccc2[nH]c(=S)cc(C)c2c1`, the activation was -28%.
Work on `O=C(Nc1nc2ccc([N+](=O)[O-])cc2s1)c1ccncc1` yielded an activation of 17.8%.
With `Cc1cccc(NC(=O)CN2C(=O)CNC2=O)c1` the activation was -5.86%.
`O=C(NC1C2CC3CC(C2)CC1C3)c1ccc(N2CCNCC2)c([N+](=O)[O-])c1` (stereo not drawn) showed an activation of 29.4%.
`COc1cc(NC(=O)c2cccnc2SC)cc(OC)c1` gave an activation of 6.08%.
Compound `C/C=C/C=C/C(=O)OCC(=O)Nc1ccc(Cl)cc1` has an activation of -15.7%.
With `CN(C)c1ccc(CNC2C3CC4CC(C3)CC2C4)cc1` (stereo not drawn) the activation was 31.8% (active).
With `COc1ccc(C(C[N+](=O)[O-])n2nc(C)cc2C)cc1` (stereo not drawn) the activation was 12.3%.
`C/C(=N/NC(=O)c1ccn(C)n1)c1ccncc1` gave an activation of 9.5%.
`CC(=O)N(CCCN(C)C)c1nc2ccc(C)cc2s1` gave an activation of -1.74%.
Compound `CCN(C(=O)COc1cccnc1[N+](=O)[O-])C1CCS(=O)(=O)C1` (stereo not drawn) has an activation of -0.31%.
With `N/C(=N\S(=O)(=O)c1cc(C(F)(F)F)cc(C(F)(F)F)c1)c1cccs1` the activation was 46% (active).
In the case of `COc1ccc(C(=O)C2CCCN(Cc3cccn3-c3ccccn3)C2)c(C)c1` (stereo not drawn), the activation is reported as 89.8% (active).
`CN(C)Cc1c(O)ccc2occ(C(O)c3ccccc3)c12` (stereo not drawn) was tested, and the activation was 92.7% (active).
For `COC(=O)c1ccc(NC(=O)Nc2ccc(C)cc2)cc1`, the activation was 99.2% (active).
`Oc1ccc(/C=N/Nc2ccc(C(F)(F)F)cn2)cc1O` was tested, and the activation was 28.2% (active).
With `O=C(Nc1cccc(S(=O)(=O)Nc2ccc(Cl)cc2)c1)c1ccc2c(c1)OCCO2` the activation was 35% (active).
Compound `Cc1ccc(NC(=O)CC(=O)Nc2ccc(C)cc2)cc1` has an activation of -4.26%.
With `CC1CCc2sc(C(=O)N/N=C/C3CCCCC3)cc2C1` (stereo not drawn) the activation was 4.14%.
Compound `O=C(Nc1ccccc1)N1CCN(C2c3ccccc3-c3ccccc32)CC1` has an activation of -13.1%.
Work on `COC(=O)CSc1nc2c(c(C3CC=CCC3)c1C#N)CCC2` (stereo not drawn) yielded an activation of -6.44%.
`CCOC(=O)c1c(NC(=O)C2CCN(S(=O)(=O)c3ccc(Cl)cc3)CC2)sc2c1CCCC2` was tested, and the activation was -5.8%.
Compound `O=C(O)CCC(=O)Nc1nc2ccc([N+](=O)[O-])cc2s1` has an activation of 0.15%.
In the case of `CCOC(=O)N1CCN(C(=O)Cn2cnc3ccccc3c2=O)CC1`, the activation is reported as 2.69%.
Work on `NC(=O)CCC(NS(=O)(=O)c1ccc(Cl)cc1)C(=O)NCc1ccccc1Cl` (stereo not drawn) yielded an activation of 10%.
With `CN(C)S(=O)(=O)c1ccc(NC(=O)COC(=O)c2n[nH]c3ccccc23)cc1` the activation was 32.2% (active).
With `Cc1ccccc1/[N+]([O-])=C/c1ccncc1` the activation was -7.27%.
With `COc1ccc2nc(NC(=O)c3ccc(Br)s3)sc2c1` the activation was 11.8%.
`CCc1c(C)sc(NC(=O)c2cccs2)c1C(N)=O` was tested, and the activation was 18%.
`O=C(Cn1cnc2ccccc2c1=O)NCC1COc2ccccc2O1` (stereo not drawn) showed an activation of 4.37%.
In the case of `CN(C)CCCSc1ccccc1NC(=O)/C=C/c1ccccc1`, the activation is reported as -11.2%.
Work on `CC(C)(C)OC(=O)N/N=C/c1ccc(C(=O)O)cc1` yielded an activation of 10%.
With `Cc1oc2cc([N+](=O)[O-])c(O)c([N+](=O)[O-])c2c1C(=O)c1ccc(Br)cc1` the activation was 8.73%.
In the case of `CC(=O)NCC(O)c1ccc([N+](=O)[O-])cc1` (stereo not drawn), the activation is reported as 7.64%.
For `O=C(Nc1sc2c(c1-c1nc3ccccc3[nH]1)CCCC2)C1CC1`, the activation was 30.3% (active).
In the case of `C/C(=N\NS(=O)(=O)c1ccc(Br)cc1)c1cccs1`, the activation is reported as 2.42%.
Compound `Cc1ccc(C)c2c1cc(C)c1nnc(SCC(=O)Nc3cccc(C(=O)O)c3)n12` has an activation of -10%.
`CC(C)(C)n1ncc2c(=O)n(Cc3ccc(Cl)cc3)cnc21` showed an activation of -23.4%.
For `Cc1c(S(=O)(=O)NCc2ccccc2)c(=O)n(C)c(=O)n1C`, the activation was -20.2%.
`Cc1ccc(S(=O)(=O)N(Cc2ccc(Cl)cc2)c2ccccc2C(=O)NCc2cccnc2)cc1` was tested, and the activation was -13.3%.
`CC1CCCCC1NC(=O)/C(C#N)=C/C=C/c1ccccc1[N+](=O)[O-]` (stereo not drawn) showed an activation of -5.09%.
Work on `CC(=O)C1C(c2ccc(Cl)cc2)NC(=O)NC1(O)C(F)(F)F` (stereo not drawn) yielded an activation of -6.52%.
With `COc1ccc(NC(=O)c2cn(-c3ccccc3)nc2SC)cc1` the activation was -16%.
For `Cc1nn(-c2ccc([N+](=O)[O-])cc2)c(N)c1-c1ccccc1`, the activation was 8.55%.
`COC(=O)c1ccccc1NC(=O)c1ccccc1NS(C)(=O)=O` gave an activation of -6.98%.
In the case of `O=C(CSc1ncnc2scc(-c3ccccc3)c12)NCc1ccc2c(c1)OCO2`, the activation is reported as -18.5%.
With `O=C1NC(c2ccc(-c3ccccc3[N+](=O)[O-])o2)C(C(=O)c2ccc(Cl)cc2)C(O)(C(F)(F)F)N1` (stereo not drawn) the activation was 37.4% (active).
In the case of `COc1ccc2c(-c3ccccc3)cc(SCC(=O)N(C)C3CCS(=O)(=O)C3)nc2c1` (stereo not drawn), the activation is reported as 6.98%.
For `Oc1c(Br)cc(/C=N/NC(=S)NCC2CCCO2)cc1Br` (stereo not drawn), the activation was 5.85%.
In the case of `CC(CCc1ccccc1)NCC(O)c1cccc([N+](=O)[O-])c1` (stereo not drawn), the activation is reported as 87.1% (active).
For `COc1ccc2nc(NC(=O)NC3CCCCC3)sc2c1`, the activation was 42.1% (active).
Work on `CN(C)CCCN(C(=O)COc1ccccc1)c1nc2c(Cl)cccc2s1` yielded an activation of -2.96%.
With `Nc1c(-c2cccc(Cl)c2)cnn1-c1cccc([N+](=O)[O-])c1` the activation was 43.3% (active).
Compound `CCOc1ccc(NC(=O)c2ccccc2NS(C)(=O)=O)cc1` has an activation of 2.32%.
With `O=C(CC(O)(C(F)(F)F)C(F)(F)F)Nc1ccc(Cl)c(Cl)c1` the activation was 52.9% (active).
`COc1ccccc1N1CCN(C(=O)CSc2ncnc3c2cnn3-c2ccc(C)c(C)c2)CC1` was tested, and the activation was -4.38%.
`COc1ccc2c(c1)C(SCC(=O)NCc1ccccc1)CC(C)(C)O2` (stereo not drawn) gave an activation of 15.7%.
In the case of `Cc1ccc(S(=O)(=O)/N=C(\N)c2ccc(F)cc2)cc1`, the activation is reported as 9.83%.
`CC(C)NC(=O)NNc1c(Cl)cncc1Cl` showed an activation of -6.55%.
For `Cc1cccc(C)c1NC(=O)C1(C)c2cccc[n+]2CC(=O)N1Cc1cccs1` (stereo not drawn), the activation was -2.7%.
In the case of `COc1cc([N+](=O)[O-])ccc1NC(=S)N1CCN(c2ccccn2)CC1`, the activation is reported as -7.19%.
`CN(C)c1ccc(CNC23CN4CN(CN(C4)C2)C3)cc1` was tested, and the activation was 8.96%.
With `CC(Nc1ccccc1)c1cccnc1` (stereo not drawn) the activation was 40.2% (active).
Work on `O=C(NCCCN1CCN(Cc2ccccc2)CC1)C1CCN(S(=O)(=O)N2CCCC2)CC1` yielded an activation of 17.2%.
`CC(C)(O)C#Cc1ccc(C(=O)N2CCC(C(N)=O)(N3CCCCC3)CC2)cc1` was tested, and the activation was 14.8%.
For `CCCN(CC(=O)Nc1ccccc1C)C(=O)c1cc(=O)[nH]c2ccccc12`, the activation was -12.5%.
Compound `CC1(C)CC(=O)C(N=Nc2c(F)cccc2F)=C(O)C1` has an activation of 19.3%.
For `Cn1nc(C(C)(C)C)c(NC(=O)c2sccc2Cl)c1C(C)(C)C`, the activation was -3.45%.
In the case of `O=C(NCC(O)c1ccc([N+](=O)[O-])cc1)C1CCCCC1` (stereo not drawn), the activation is reported as -6.08%.
Compound `Cc1ccc(NC(=O)C(=O)NCc2ccc(/C=N/NC(=O)c3c(C)nc4cc(C)ccn34)o2)cc1` has an activation of 12.4%.
`Cc1nn(CCOc2ccc(Br)cc2)c(C)c1[N+](=O)[O-]` showed an activation of 14.5%.

Source: PubChem BioAssay AID1359 (The Scripps Research Institute Molecular Screening Center, 2008)
